Pf growth 96h – inhibits malaria parasite growth, 96 h. P. falciparum luciferase reporter growth, 96 h. Potency, µM (series often up to 28.7 µM), without a hit: top-dose activity change, negative = inhibition, most hits filed as inhibitors. actives 6.9% (n = 320,000); active = well fitted inhibition curve with a large enough effect; inconclusive = small, poorly fitted or top-dose-only effect, or another doubt; inactive = no such curve, though single readings can be large or run the other way; note: potency is the fitted concentration of half-maximal effect; % is set by controls: 0 for no effect and ±100 for the full control effect
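Infected RBCs, 2% Hct / 0.05% parasitemia final; luciferase-reporter P. falciparum; cpd 96 h, 37 C, 5% CO2; luciferase detection reagent; luminescence.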
Shiga toxin inh – Shiga toxin inhibition; actives 9.2% (n = 290,000); AID 2315; inhibition, % at 38.7 µM; Vero cells, Shiga toxin protein synthesis inhibition reporter; in the data active = inhibition mostly above about 28%, no sharp cut-off; inactive = mostly below about 43%; note: 0% is about no effect
NS1 function inh – inhibitors of influenza NS1 protein function; Potency, µM (series often up to 46.1 µM), for the others: at the highest dose activity, positive = more growth; AID 2326; actives 0.4% (n = 270,000); note: potency is the fitted concentration of half-maximal effect; actives are rising curves; nearly all actives have a fitted effect of over 50% in size
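S. cerevisiae expressing influenza A NS1, grown in glucose, washed, then diluted 1:100 into pH 6.0 -URA galactose medium with 23 nl compound. Growth recovery read as OD600; NS1-free strain serves as control.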
SARS PLpro yeast – inhibitors of SARS-CoV papain-like protease in yeast. S. cerevisiae expressing SARS-CoV PLpro, growth rescue. Potency, µM (highest dose often 32.9 µM), inactives show at the highest dose activity, positive = growth rescue, hits mostly activators. actives 0.19% (n = 330,000); note: potency is the fitted concentration of half-maximal effect; 0% is about no effect; nearly all actives have a fitted effect of over 55% in size
CHX counter – counter-screen hit for Shiga toxin inhibitors, cycloheximide; cell reporter, cycloheximide protein synthesis inhibition counterscreen; max response, %; actives 12% (n = 300,000); in the data active = max response mostly above about 13%, no sharp cut-off; inactive = mostly below about 14%; note: read at 38.3 µM for the half of the compounds with a filed dose; 0% is about no effect
Pf growth 48h – inhibits P. falciparum growth in the first generation, 48 h; P. falciparum luciferase growth in erythrocytes, 48 h; Potency, µM (highest dose often 28.7 µM), for the others: at the top dose activity change, negative = inhibition, usual class: inhibitors; actives 5.9% (n = 310,000); active = well fitted inhibition curve with a large enough effect; inconclusive = small, poorly fitted or top-dose-only effect, or another doubt; inactive = no such curve, though single readings can be large or run the other way; note: potency is the fitted concentration of half-maximal effect; % is set by controls: 0 for no effect and ±100 for the full control effect
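Luciferase-expressing P. falciparum in infected erythrocytes (2% hematocrit, 0.1% parasitemia final) in RPMI 1640/0.5% Albumax were exposed to compound for 48 hours at 37 C, 5% CO2; growth read as luminescence.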
* marks the source's active call; other numbers are inactive results; i = inactive; ? = inconclusive; nt = no result given; ! = not confirmed by another sample; [ ] = dose if it differs, or a comment. In the library only some 21% were active in any assay of this set; here they are far more common. Unless noted, calls come from the whole dose curve.

SMILES	Pf growth 96h	Shiga toxin inh	NS1 function inh	SARS PLpro yeast	CHX counter	Pf growth 48h
CCOC(=O)Nc1cccc(C(=O)O)c1	nt	31.2*	10.3%	-18.9%	14.0*	23.1%
O=C(CN1C(=O)c2ccccc2S1(=O)=O)N1CCCCC1	18.5%	3.0	3.0%	0.6%	-3.1	126.7%
COc1ccccc1OCC#CCn1ccnc1	1.8%	4.2	2.0%	-0.3%	-5.2	-5.7%
Cc1ccc(C)c(S(=O)(=O)Nc2ccc(C(=O)N3CCCCC3)cc2)c1	10.7%	-24.5	-0.8%	-3.0%	-1.6	11.6%
COC(=O)C1C(=O)c2c([nH]c(C(=O)OCCOC(C)C)c2C)CC1C (configuration not stated)	nt	35.4	3.7%	-0.1%	16.3*	nt
Cc1cccc(Nc2nc(-c3ccc(O)c(O)c3)cs2)n1	?	85.1*	24.6%	-6.3%	42.1*	-34.9%
CCOc1ccc(-c2cnc(NCc3cccc4ccccc34)n2CCOC)cc1	-105.5%	-9.1	-42.7%	-13.1%	-2.5	?
CCOC(=O)NC(=O)CSc1ccc(S(=O)(=O)N(C)C2CCCCC2)cn1	13.1µM*	nt	nt	-3.4%	nt	6.57µM*
COc1cccc(CNC(=O)C(C)n2ccc3cc(S(=O)(=O)N4CCCC4)ccc32)c1 (configuration not stated)	?	-7.4	-4.3%	6.9%	9.4	?
CN1CC(C(=O)c2ccccc2)C(C(=O)c2ccccc2)C1 (configuration not stated)	11.3%	112.4*	-151.1%	-42.2%	54.7*	60.4%
O=C(O)c1cccc(Nc2ncnc3sccc23)c1	374.8%	40.6	14.2%	1.3%	25.5*	161.5%
CCOC(=O)c1cc(-c2ccccc2)sc1NC(=O)C(C)N1C(=O)c2ccccc2C1=O (configuration not stated)	-28.1%	-7.2	11.7%	-4.0%	-3.6	-8.9%
CCSc1nc(-c2ccc(OC)cc2)n(-c2nc3ccccc3s2)n1	-18.7%	11.7	-9.8%	1.4%	17.1*	?
COc1ccc(-c2[nH]c(-c3ccc(F)cc3)nc2SCC(=O)NC2CCCC2)cc1	?	-5.2	14.3%	-1.6%	-1.4	-22.8%
CC(Oc1ccc2c(=O)c(-c3ccc(Cl)cc3)c(C(F)(F)F)oc2c1)C(=O)O (configuration not stated)	29.2%	-2.0	4.9%	0.5%	-4.8	10.4µM*
Cc1ccc(S(=O)(=O)NCCOc2cc(C)ccc2C)cc1	?	-5.2	-32.3%	-1.4%	1.6	4.8%
CN([C@@H](C(=O)OC(C)(C)C)c1ccccc1)S(=O)(=O)c1cccc(S(=O)(=O)N(C)[C@@H](C(=O)OC(C)(C)C)c2ccccc2)c1	2.08µM*	-2.4	4.3%	3.7%	-1.7	?
CCOc1c(Cl)cc(CNC(C)C(O)c2ccccc2)cc1OC (configuration not stated)	21.8%	-5.4	-3.6%	1.6%	0.8	1.47µM*
CN(C)S(=O)(=O)c1ccc(C(=O)Nc2cccc(C(=O)O)c2)cc1	nt	-15.0	-2.0%	nt	-2.1	61.6%
COc1ccc(NC(=O)/C(=C\c2ccncc2)NC(=O)c2ccccc2)cc1	20.0%	-6.1	nt	2.4%	21.5	?
NS(=O)(=O)c1ccc(CNC(=S)NC2CCCC2)cc1	13.1µM*	-11.1	1.7%	-0.2%	1.7	3.6%
Cc1cc(NC(=O)COC(=O)C2=NN(c3ccccc3)C(=O)CC2)c([N+](=O)[O-])cc1C	nt	nt	nt	-5.8%	nt	nt
O=C(c1cc2ccccc2oc1=O)N(Cc1ccco1)CC1CCCO1 (configuration not stated)	?	-4.9	-5.7%	-3.1%	3.9	15.4%
CCn1c(=S)sc2c(=O)n(CC(=O)NCCCc3ccccc3)c(C)nc21	20.8%	-9.6	7.6%	1.5%	-1.2	32.7%
O=C(Nc1cccs1)NC1CCCC1	nt	95.1	-1.2%	-0.1%	25.3*	nt
SMILES	Pf growth 96h	Shiga toxin inh	NS1 function inh	SARS PLpro yeast	CHX counter	Pf growth 48h
CC(C)(C)c1ccc(C(=O)NC(=S)Nc2ccc(N3CCOCC3)cc2)cc1	11.7µM*	-3.5	0.0%	?	-1.3	?
COc1ccc(NC(=O)Nc2ccc(F)c(F)c2)c(OC)c1	21.4%	-1.2	-2.5%	-0.1%	14.0*	?
COc1ccc(/C=N/Nc2nc(C)cc(=O)[nH]2)cc1OC	?	-4.7	14.8%	-9.4%	-2.1	?
Cc1ccc(C)c(Cn2nnc3c(=O)[nH]c(C4CCCN(C(=O)CC(C)C)C4)nc32)c1 (configuration not stated)	nt	-13.3	-7.2%	-1.8%	0.5	?
CCCn1c(=O)c(C(=O)NCc2ccncc2)c(O)c2ccccc21	nt	-7.1	-60.6%	-3.2%	2.2	-0.7%
CCCCOC(=O)c1cccc(NC(=O)CCC(=O)O)c1	?	7.6	2.0%	10.3%	-2.3	3.9%
CC(C)CCNC(=O)C(c1ccc(O)cc1)N(Cc1ccco1)C(=O)CCC(=O)Nc1nccs1 (configuration not stated)	?	-9.7	11.7%	-1.5%	-4.0	?
COc1ccc(NC(=O)COc2ccccc2)cc1NC(=O)c1ccco1	205.9%	-3.2	-28.1%	3.0%	0.5	29.8%
Cc1cc(C)c(S(=O)(=O)N2CCN(C(=O)c3cc(=O)[nH]c4ccccc34)CC2)c(C)c1	?	nt	nt	3.3%	nt	11.7µM*
CCn1cc(Cl)c(C(=O)NNC(=O)CCn2ccc([N+](=O)[O-])n2)n1	17.8%	-4.8	9.0%	1.1%	-3.6	63.5%
O=C(Cc1ccccc1)N1CCc2[nH]nc(-c3ccccc3)c2C1	3.3%	-3.2	-1.7%	-0.2%	-3.8	-2.1%[0.00184 µM]
CC(C)Oc1ccc(C(=O)Nc2ccc(N3CCCC3)cc2)cc1	9.28µM*	27.4*	?	-8.2%	20.4*	13.1µM*
Cc1cccc(NC(=O)/C(C#N)=C\c2cccnc2)c1	-8.8%	-2.9	-21.6%	2.6%	-3.0	-7.1%
CCOC(=O)c1sc(NC(=O)CSc2nnc(C)s2)c(C(=O)OCC)c1C	?	-3.6	-31.2%	-0.5%	-3.7	9.28µM*
CCN(CC)S(=O)(=O)c1cc(C(=O)Nc2ccc(Cl)cn2)ccc1C	nt	79.5*	-23.0%	-6.3%	33.0*	124.1%
CCOC(=O)C1=C(CNCCOc2ccc(OC)cc2)NC(=O)NC1c1ccc2c(c1)OCO2 (configuration not stated)	?	-3.1	nt	1.5%	1.6	11.7µM*
CCOc1ccccc1Nc1nc(N)nc(CSc2nccc(C)n2)n1	26.4%	-12.2	-18.5%	3.9%	-1.6	-2.2%
CSc1ccc(C(=O)C2CCCN(C(=O)c3cccnc3SC)C2)cc1 (configuration not stated)	-12.6%	-17.2	-3.3%	0.6%	2.0	?
Cc1cn(CCC(=O)Nc2ccccc2N2CCOCC2)c2ccccc12	?	74.9*	0.2%	-0.3%	50.2*	-5.0%
COC(=O)C1=C(c2cccc(C#N)c2)C[C@@H]2CC[C@H]1N2C(=O)NCc1ccc(F)cc1	-8.4%	nt	nt	-6.2%	nt	?
CCN(CC)S(=O)(=O)c1ccc(N2CCOCC2)c(NC(=O)COc2ccccc2)c1	?	-6.4	12.4%	3.3%	3.2	9.28µM*
COc1ccc2c(=O)c3c(=O)n(Cc4ccco4)c(-c4ccccc4)nc3oc2c1	nt	-15.9	-65.2%	-1.3%	12.7	11.7µM*
C/C=N\NC(=O)CNC(=O)CNC(=O)c1ccccc1	36.8%	-5.2	nt	0.5%	-2.0	-8.8%
COC(=O)/C(C#N)=C/c1cc(C)sc1C	-3.0%	-7.9	-1.2%	-0.1%	1.3	20.6%
S=C(NCCc1ccccc1)N1CCn2cccc2C1c1cccnc1 (configuration not stated)	10.4µM*	0.5	nt	-17.2%	17.1	11.7µM*
O=C(NC(=S)Nc1c(F)cc(F)cc1Br)c1ccc2c(c1)OCCO2	25.6%	83.8*	1.1%	0.1%	27.9*	15.9%

Source: PubChem BioAssay
